Compounds with a hit are over-represented: about 7.4% of the library has one in this group of screens.
Rab9 promoter act: activates the Rab9 promoter. Huh7 Rab9 promoter-luciferase reporter, luminescence, 24 h. Potency, µM (doses to about 9.22 µM), for the others: at the top dose activation, negative = inhibition, usual class: activators. 320,000 tested, 2.8% active. AID 485297; also: % of control where 0% means no effect; nearly all actives have a fitted effect of over 60% in size
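Luminescence read-out: Huh7 cells stably expressing Rab9-luciferase, treated 24 h with compound at 37 °C, then lysed with luciferase reagent for 10 min at ambient before reading.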
FLuc modulator: inhibits or activates purified firefly luciferase, miR-21 counter-screen | P08659 | purified FLuc, Km substrates, luminescence inhibition | Potency, µM (titrated, usually from 57.5 µM), without a hit: top-dose activity change, negative = inhibition, usual class: inhibitors | 360,000 tested, 6.9% active;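 also: plate controls were vehicle for no effect and reference inhibitor for full effect; nearly all actives have a fitted effect of over 55% in size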
Target sequence (P08659 whole entry, looked up): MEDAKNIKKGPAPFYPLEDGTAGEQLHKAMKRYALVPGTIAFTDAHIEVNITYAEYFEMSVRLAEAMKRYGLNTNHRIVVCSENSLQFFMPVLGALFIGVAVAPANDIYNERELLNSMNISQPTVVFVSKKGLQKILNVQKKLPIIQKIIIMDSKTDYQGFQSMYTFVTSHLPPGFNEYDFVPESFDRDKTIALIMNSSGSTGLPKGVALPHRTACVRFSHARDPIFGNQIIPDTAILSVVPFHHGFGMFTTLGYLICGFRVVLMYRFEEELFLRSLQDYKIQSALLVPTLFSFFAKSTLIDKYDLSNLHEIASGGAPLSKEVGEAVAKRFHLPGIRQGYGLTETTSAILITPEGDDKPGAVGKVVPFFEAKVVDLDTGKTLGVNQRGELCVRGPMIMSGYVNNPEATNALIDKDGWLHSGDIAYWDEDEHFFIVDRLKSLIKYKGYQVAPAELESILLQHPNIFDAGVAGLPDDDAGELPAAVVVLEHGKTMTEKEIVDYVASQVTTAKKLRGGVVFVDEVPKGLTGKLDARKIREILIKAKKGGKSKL
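Biochemical qHTS of compounds, final roughly 60 µM downward over six points, against 10 nM purified firefly luciferase using Km concentrations of substrates (10 uM D-luciferin, 10 uM ATP) in Tris acetate pH 7.5 buffer; luminescence output.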
ELG1 genotoxic: induces genotoxicity in HEK293T cells with luciferase-tagged ELG1; HEK293T ELG1-luciferase reporter, luminescence, 16 h; Potency, µM (highest dose often 46 µM), for the others: top-dose activity change, positive = activation, most hits filed as activators; 330,000 tested, 1.3% active; AID 504466; also: % of control where 0% means no effect; nearly all actives have a fitted effect of over 60% in size
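Luminescence read-out: rising ELG1-luciferase signal, reflecting elevated ELG1 protein under genetic stress, flags genotoxic compounds. Cells were treated for 16 hr at 37 °C before ONE-Glo detection.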
NPC1 promoter act: activators of NPC1 promoter; Huh7 NPC1 promoter luciferase reporter, 24 h; Potency, µM (highest dose often 9.22 µM), for inactives: top-dose activation, usual class: activators; 320,000 tested, 2.4% active; also: % of control where 0% means no effect; nearly all actives have a fitted effect of over 60% in size
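Luciferase expression driven by the NPC1 promoter was measured in stably transfected Huh7 cells after a 24 h compound incubation, using a luciferase reagent and a luminescence read.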
SMN2 splice enh: enhancers of SMN2 splice variant expression. HEK293 SMN2-luciferase splicing reporter, luminescence, 30-36 h. Potency, µM (series often up to 46.1 µM), for the others: at the highest dose activity change, positive = activation, most hits filed as activators. 210,000 tested, 2.8% active; also: % of control where 0% means no effect; nearly all actives have a fitted effect of over 55% in size
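qHTS luciferase splicing reporter: luminescence rises when SMN2 exon 7 is included in transfected HEK293 cells. Compound exposure lasted 30-36 h at 37C, with 4.5 mM final sodium butyrate as control, followed by a ONE-Glo read.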
Active calls of the source: *; ? = inconclusive; . = no result shown; [ ] = another dose, or the depositor's remark. Calls follow the shape of the dose curve; as a rule, active = well fitted curve in the direction sought with a large enough effect; inconclusive = small, poorly fitted or top-dose-only effect, or another doubt; inactive = no such curve, though single readings can be large; an effect the other way counts as inactive or inconclusive. Potency is read from the fitted curve at half-maximal effect.

SMILES	Rab9 promoter act	FLuc modulator	ELG1 genotoxic	NPC1 promoter act	SMN2 splice enh
COc1ccc(CCNC(=O)C(CCC(N)=O)NS(=O)(=O)c2ccc(Cl)cc2)cc1OC (stereo unspecified)	-2.4%	-5.0%	-2.9%	-4.8%	.
O=C(NC1CC(=O)N(c2cccc(F)c2)C1)c1ccc(Br)o1 (stereo unspecified)	.	1.3%	.	.	.
CC(C)[C@H]1C(=O)Nc2ccccc2N1C(=O)N[C@@H](Cc1ccccc1)C(=O)N[C@@H](C(=O)O)c1ccccc1	-7.8%	4.9%	1.8%	1.6%	.
CC1CCCC(NC(=O)COC(=O)[C@@H](NC(=O)c2ccccc2Cl)C(C)C)C1C (stereo partly specified)	.	.	-2.2%	.	.
O=C(Nc1cccc(-c2cn3cccnc3n2)c1)c1cc(Br)ccc1Cl	.	-4.2%	.	.	.
CCC(=O)N1CCc2cc(S(=O)(=O)NC(C(=O)Nc3cc(OC)cc(OC)c3)C(C)C)ccc21 (stereo unspecified)	.	-0.4%	.	.	7.2%
COc1ccc(-c2cc(C(=O)NCC3CCCO3)c3ccccc3n2)cc1 (stereo unspecified)	17.3%	12µM*	-5.7%	13.5%	7.1%
C#CCSc1nncn1C(=O)/C=C/c1ccccc1	0.5%	19µM*	1.3%	-3.7%	-5.6%
COc1cccc(NC(=O)COC(=O)c2ccco2)c1	2.1%	?	0.3%	1.2%	-6.8%
CC(C)OC(=O)CSc1nnc(-c2ccc(Cl)cc2Cl)o1	-0.7%	10.7µM*	-2.6%	5.5%	17.8%
COc1cccc(NC(=O)CSC2=Nc3ccccc3N=C(c3ccc(F)cc3)C2)c1	.	-3.4%	.	.	.
CC(=O)NCCOc1cccc(OCCNC(C)=O)c1	2.3%	1.9%	0.3%	-0.5%	-13.5%
O=C(Nc1nc2ccccc2[nH]1)c1ccc(F)cc1	0.316µM*	1.07µM*	?	0.447µM*	14.1µM*
COc1cccc(-c2cc(C(=O)NCC3CCCO3)c3ccccc3n2)c1 (stereo unspecified)	-1.8%	26.9µM*	-1.9%	-1.9%	-5.8%
Cc1cc(C)cc(NC(=S)NCc2cccn2C)c1	-3.7%	2.7%	-4.0%	18.0%	0.5%
CCOCCCNC(=O)c1ccc(Cn2c(=O)c3cccn3c3cccnc32)cc1	.	4.9%	.	.	.
Cc1cc(NC(=O)c2ccc(C)c(C)c2)no1	2.82µM*	23.9µM*	?	3.55µM*	.
CCN1CCN(C(=O)c2ccc3c(c2)N(Cc2cc(C)ccc2C)C(=O)c2ccccc2S3=O)CC1 (stereo unspecified)	.	-4.1%	.	.	5.8%
CCCc1cc(C(=O)N(C)CC(=O)Nc2ccc(OCC)c(OCC)c2)sc1C	1.2%	-0.1%	-5.1%	-0.7%	.
COc1cccc2cc(-c3csc(CCn4nc(C)cc4C)n3)c(=O)oc12	3.7%	-24.4%	-1.7%	-2.5%	-34.7%
COc1cccc(/C=N\n2c(C)nnc2C)c1OC	5.3%	1.3%	0.7%	1.5%	.
Cc1cccc2sc(NNC(=O)c3ccc4c(c3)OCCO4)nc12	5.8%	?	-1.7%	5.4%	-0.3%
O=C(Nc1ccc(F)cc1)c1ccccc1F	.	21.3µM*	.	.	7.2%
Cc1onc(-c2c(F)cccc2Cl)c1C(=O)Nc1ccc(OC(C)C)cc1	.	2.3%	.	.	19.0%
O=C(O)COn1c(-c2ccc(Cl)cc2)nc2ccc(Cl)cc21	7.1%	9.53µM*	?	2.3%	16.0%
SMILES	Rab9 promoter act	FLuc modulator	ELG1 genotoxic	NPC1 promoter act	SMN2 splice enh
COc1ccc(C(=O)Nc2ccccc2C(=O)Nc2cccnc2)cc1	25.7%	4.26µM*	?	29.5%	.
Cc1oc(/N=C/c2ccccc2)c(C#N)c1C	3.5%	12µM*	0.6%	2.1%	.
CCN(C(=O)COC(=O)c1cc(=O)c2ccccc2o1)c1c(N)n(Cc2ccccc2)c(=O)[nH]c1=O	-1.6%	1.0%	7.3%	2.7%	.
O=C(Nc1ccc(N2CCOCC2)cc1)c1cn2ccccc2n1	?	1.69µM*	2.8%	?	?
CCNC(=O)c1ccccc1-c1nc(-c2ccccc2OC)no1	1.3%	?	-9.9%	2.3%	.
Cc1cccc(-n2c(C)cc(/C=N\NC(=O)c3ccco3)c2C)c1	1.12µM*	9.53µM*	?	?	13.0%
Nc1ccc2oc3ccc(N)cc3c(=O)c2c1	3.98µM*	23.9µM*	?	2.51µM*	?
CN(C)c1cccc(C(=O)OCC(=O)N(C)c2ccccc2)c1	-1.4%	-2.0%	0.3%	1.4%	.
O=C(CN1CCCCC1)Nc1ccc(N2CCCCCC2)cc1	1.4%	-17.9%	-0.2%	-2.0%	-4.9%
CN(C)c1ccc(/C=C2\SC(=O)N(CCc3nnc(N)s3)C2=O)cc1	?	0.135µM*	?	0.1µM*	.
Cc1ccc(-c2cc(-c3ccccc3)no2)cc1	0.316µM*	0.301µM*	?	0.631µM*	.
Clc1ccc(-c2nc3ccccn3c2CN2CCCCC2)cc1	10.9%	?	9.7%	0.8%	-4.7%
Cc1ccc(NC(=O)C2C(=O)N(C)c3ccccc32)cc1 (stereo unspecified)	25.5%	4.78µM*	8.7%	17.8%	?
CCOC(=O)N1CCN(C(=O)CSc2ccc(-c3ccc(OC)cc3)nn2)CC1	-6.0%	10.7µM*	0.0%	0.8%	-16.4%
Cc1nc(/N=C(\N)Nc2ccccc2)nc2ccccc12	25.0%	12µM*	3.4%	?	24.4%
CCN1C(=O)c2ccccc2S(=O)c2ccc(C(=O)N3CCN(c4cc(Cl)ccc4C)CC3)cc21 (stereo unspecified)	.	-0.7%	.	.	-37.1%
Cc1oc(-c2ccccc2)nc1CNC(=O)Nc1ccccc1	.	-3.1%	.	.	.
O=C1c2ccccc2C(=O)N1Cc1nc(-c2ccccn2)no1	.	-14.8%	.	.	-12.9%
COc1ccc(NC(=O)c2ccc(COc3ccccc3)o2)c(OC)c1	-3.4%	-8.2%	-2.7%	-2.0%	.
Nc1nnc(SCCCOc2ccc(F)cc2)s1	3.0%	15.1µM*	-4.6%	-4.5%	.
NS(=O)(=O)c1ccc(-c2ccc(/C=N/Nc3ccc(C(=O)O)cc3)o2)cc1	1.3%	7.57µM*	10.0%	5.3%	.

Assay outcomes as filed in PubChem.
